From the supplement of paper PMC10515830
Where a name gives a salt, the structure may show the parent alone.

Tests used:
Settings in all cases: 10 µM; exposure time 6 h
[1] = tested on: Danio rerio larvae (5 dpf); assay: difference in excitability vs DMSO (percentage points); higher = more excitable than DMSO
Outline: (§1)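 In 96-well plates, 48 wild-type zebrafish larvae aged 5 dpf per compound received 100 µL egg water with library compound at 10 µM final for 6 h. Three hours into this, a 3-h programme of moving lines and 100 ms, 400Hz tones ran at 28.5 ℃ while plates were photographed every 6 s. Z-LaP Tracker scored the behaviours, and each is given as the compound mean minus the vehicle control mean in percentage points.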

[2] = tested on: Danio rerio larvae (5 dpf); assay: difference in startle response vs DMSO (percentage points); higher = stronger startle than DMSO
Outline: as §1

[3] = tested on: Danio rerio larvae (5 dpf); assay: difference in activity during first hour vs DMSO (percentage points); higher = more activity than DMSO
Outline: as §1

[4] = tested on: Danio rerio larvae (5 dpf); assay: difference in habituation to acoustic stimuli vs DMSO (percentage points); higher = more habituation than DMSO
Outline: as §1

[5] = tested on: Danio rerio larvae (5 dpf); assay: difference in combined optomotor response to red, green and blue moving lines vs DMSO (percentage points); higher = stronger optomotor response than DMSO
Outline: as §1

Structure (SMILES) | difference in excitability [1] | difference in startle response [2] | difference in activity during first hour [3] | difference in habituation to acoustic stimuli [4] | difference [5]
NCC[C@H](O)C(=O)N[C@@H]1C[C@H](N)[C@@H](O[C@H]2O[C@H](CN)[C@@H](O)[C@H](O)[C@H]2O)[C@H](O)[C@H]1O[C@H]1O[C@H](CO)[C@@H](O)[C@H](N)[C@H]1O [Amikacin] | 5.08 | 3.94 | 10.9 | 2.17 | 6.4
COc1ccc(CC(C)(C)NC[C@H](O)c2cc(O)cc3c2OCC(=O)N3)cc1 [Olodaterol] | 10.9 | -5.93 | 11.8 | -9.87 | 3.03
COC(=O)c1ccc2c(c1)NC(=O)/C2=C(\Nc1ccc(N(C)C(=O)CN2CCN(C)CC2)cc1)c1ccccc1 | 16.7 | -5.51 | -11.1 | 1.6 | 3.92
CC(C)(C)NC(=O)[C@@H]1C[C@@H]2CCCC[C@@H]2CN1C[C@@H](O)[C@H](Cc1ccccc1)NC(=O)[C@H](CC(N)=O)NC(=O)c1ccc2ccccc2n1 [Saquinavir (mesylate)] | 9.2 | -1.02 | 0.593 | 0.0845 | -1.01
CC(=O)N1CCN(c2ccc(OCC3COC(Cn4ccnc4)(c4ccc(Cl)cc4Cl)O3)cc2)CC1 (stereo not given) [Ketoconazole] | 8 | 3.5 | -5.85 | -0.327 | 5.96
CN(C)CCC(c1ccc(Cl)cc1)c1ccccn1 (stereo not given) [Chlorpheniramine (maleate)] | 1.12 | -4.13 | -11.1 | -6.14 | -4.02
CNC[C@H](O)c1ccc(O)c(O)c1 (racemic) [(±)-Epinephrine (hydrochloride)] | -0.953 | -6 | 37.7 | -7.58 | 4.53
C[C@]12C=CC(=O)C=C1CC[C@@H]1[C@@H]2[C@@H](O)C[C@@]2(C)[C@H]1CC[C@]2(O)C(=O)CO [Prednisolone] | 1.41 | 3.42 | 13.7 | 0.15 | 7.45
CCOc1nc2cccc(C(=O)OCc3oc(=O)oc3C)c2n1Cc1ccc(-c2ccccc2-c2noc(=O)[nH]2)cc1 [Azilsartan Medoxomil] | 6.47 | -1.67 | -8.07 | 5.02 | -2.25
CCC[C@@H]1C[C@@H](C(=O)N[C@@H]([C@H]2O[C@H](SC)[C@H](O)[C@@H](O)[C@H]2O)[C@H](C)Cl)N(C)C1 [Clindamycin] | -2.97 | 2.68 | -14.7 | 4.82 | -4.05
CCOC(=O)C1=C(C)NC(C)=C(C(=O)OC)C1c1cccc(Cl)c1Cl (racemic) [(±)-Felodipine] | 0.706 | -2.36 | -22.2 | -10.8 | -16.5
COc1ccc2c3c1O[C@H]1C[C@@H](O)C=C[C@@]31CCN(C)C2 [Galantamine] | 1.36 | -0.28 | 15.8 | -3.53 | 4.1
CC[C@@H](CO)NCCN[C@@H](CC)CO [Ethambutol (hydrochloride)] | 2.65 | 1.19 | 7 | 4.16 | -3.67
CCc1cc(C(N)=S)ccn1 [Ethionamide] | -2.77 | -1 | -3.96 | 0.506 | 2.57
C#C[C@]1(O)CC[C@H]2[C@@H]3CCc4cc(O)ccc4[C@H]3CC[C@@]21C [Ethynyl Estradiol] | 3.58 | -3.27 | -24 | -11 | -17.5
CC1(C)CCC(CN2CCN(c3ccc(C(=O)NS(=O)(=O)c4ccc(NCC5CCOCC5)c([N+](=O)[O-])c4)c(Oc4cnc5[nH]ccc5c4)c3)CC2)=C(c2ccc(Cl)cc2)C1 | 0.697 | -11.3 | 10.4 | 2.22 | 3.34

Structure (SMILES) | difference in excitability [1] | difference in startle response [2] | difference in activity during first hour [3] | difference in habituation to acoustic stimuli [4] | difference [5]
CNC(=O)c1cc(Oc2ccc(NC(=O)Nc3ccc(Cl)c(C(F)(F)F)c3)c(F)c2)ccn1 [Regorafenib] | 20.9 | -2.66 | -3.38 | -6.09 | 1.15
Cn1c(=O)c2[nH]cnc2n(C)c1=O [Oxtriphylline] | -4.32 | 6.97 | -0.101 | 1.02 | -3.12
Cc1cn(-c2cc(NC(=O)c3ccc(C)c(Nc4nccc(-c5cccnc5)n4)c3)cc(C(F)(F)F)c2)cn1 [Nilotinib] | 28.8 | -3.62 | -6.05 | -1.02 | -2.49
C[C@](N)(Cc1ccc(O)c(O)c1)C(=O)O [L-(-)-α-Methyldopa] | 2.76 | -2.74 | 3.45 | -1.83 | 6
C[C@@H]1C[C@H]2[C@@H]3CCC4=CC(=O)C=C[C@]4(C)[C@@]3(F)[C@@H](O)C[C@]2(C)[C@@]1(O)C(=O)CO [Dexamethasone] | -4.56 | -3.99 | -6.96 | 0.952 | 3.79
O=C(NC[C@H]1CN(c2ccc(N3CCOCC3=O)cc2)C(=O)O1)c1ccc(Cl)s1 [Rivaroxaban] | -1.52 | -3.86 | -2.47 | -4.56 | 1.67
Nc1nc(Cl)nc2c1ncn2[C@@H]1O[C@H](CO)[C@@H](O)[C@@H]1F [Clofarabine] | -0.183 | -0.201 | 0.725 | 2.7 | 1.77
CN1CCC(=C2c3ccccc3CCn3c(C=O)cnc32)CC1 [Alcaftadine] | -1.49 | 3.88 | 20.6 | -3 | -2.52
Cc1oncc1C(=O)Nc1ccc(C(F)(F)F)cc1 [Leflunomide] | 20.4 | -4.19 | 4.33 | -10.8 | 2.2
CNC(=O)c1ccc(N2C(=S)N(c3cnc(C#N)c(C(F)(F)F)c3)C(=O)C23CCC3)cc1F | -1.56 | -1.13 | 6.27 | 0.499 | 11.9
CC(CN(C)C)CN1c2ccccc2CCc2ccccc21 (stereo not given) [Trimipramine (maleate)] | 12.5 | -3.72 | -0.632 | -5.79 | 0.935
C[C@]12C=CC(=O)C=C1CC[C@@H]1[C@@H]2C(=O)C[C@@]2(C)[C@H]1CC[C@]2(O)C(=O)CO [Prednisone] | 14.1 | 2.97 | -14.4 | 6.62 | -4.57
C[C@H](Cc1cc2c(c(C(N)=O)c1)N(CCCO)CC2)NCCOc1ccccc1OCC(F)(F)F [Silodosin] | 15.3 | 3.54 | 3.31 | -5.47 | 4.97
COc1cc2ncnc(Nc3ccc(F)c(Cl)c3)c2cc1NC(=O)/C=C/CN1CCCCC1 | 16.4 | 0.667 | -10.7 | -0.587 | 6.72
CC/C(=C(\c1ccccc1)c1ccc(OCCN(C)C)cc1)c1ccccc1 [Tamoxifen (citrate)] | -1.02 | -2.65 | 14.8 | -2.18 | -15.8
Cc1nc2n(c(=O)c1CCN1CCC(c3noc4cc(F)ccc34)CC1)CCCC2O (stereo not given) [Paliperidone] | 15.4 | 0.117 | 18.6 | 0.732 | 5.58
